Shown are actives, neighbours in structure and some others; about 2.9% of the full set was active somewhere.
PAFAH2 FP inh: PAFAH2 (human) inhibition. recombinant PAFAH2, FP-rhodamine activity probe, fluorescence polarization. inhibition, % at 3.39 µM. 0.99% of 340,000 active;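 active = inhibition above the mean over all tested compounds plus 3 SD, cut at about 30% in these data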;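 note: inhibitors block probe labeling of enzyme so polarization drops; 0% = enzyme with DMSO and 100% = wells lacking PAFAH2 protein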
pPAFAH inh: pPAFAH (human) enzyme inhibition; Q13093; recombinant pPAFAH, FP-rhodamine probe fluorescence polarization; inhibition, % at 3.39 µM; 1.5% of 330,000 active; AID 463082;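 active = inhibition above the mean inhibition across the screen plus 3 SD, cut at about 25% in these data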;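 note: inhibitors block binding of the rhodamine activity-based probe so polarization drops; 0% = enzyme with DMSO and 100% = wells lacking pPAFAH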
Target sequence (Q13093 whole entry, looked up): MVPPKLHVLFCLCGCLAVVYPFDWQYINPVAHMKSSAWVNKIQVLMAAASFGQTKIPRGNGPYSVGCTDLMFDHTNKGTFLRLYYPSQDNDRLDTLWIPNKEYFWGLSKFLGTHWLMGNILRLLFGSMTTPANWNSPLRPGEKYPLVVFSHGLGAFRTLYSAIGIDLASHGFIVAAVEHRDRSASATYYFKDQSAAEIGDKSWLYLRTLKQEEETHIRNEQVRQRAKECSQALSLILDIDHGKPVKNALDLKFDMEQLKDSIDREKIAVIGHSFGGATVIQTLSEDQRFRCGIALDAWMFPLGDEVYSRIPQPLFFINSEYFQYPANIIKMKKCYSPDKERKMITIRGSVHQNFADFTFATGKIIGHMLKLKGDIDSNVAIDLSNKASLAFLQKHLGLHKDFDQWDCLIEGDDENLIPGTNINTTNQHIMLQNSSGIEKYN
PME-1 primary: blocks human protein phosphatase methylesterase 1; 0.53% of 320,000 active; recombinant PME-1, FP-Rh probe fluorescence polarization; inhibition, % at 5.9 µM; AID 2130; Q9Y570;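 active = inhibition above the campaign mean of all compounds plus 3 SD, cut at about 26% in these data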;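 note: competitive labeling of PME-1 active site by serine hydrolase directed probe; 0% = PME-1 with DMSO and 100% = wells lacking PME-1 enzyme; inhibitors block probe labeling so polarization falls and inhibition rises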
PAFAH1B2 FP inh: inhibitors of human PAFAH1B2. recombinant PAFAH1B2, FP-rhodamine activity probe, fluorescence polarization. inhibition, % at 3.39 µM. 1.2% of 340,000 active. AID 492953;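 active = inhibition above the mean of all tested compounds plus 3 SD, cut at about 24% in these data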;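 note: 0% = enzyme with DMSO and 100% = wells lacking PAFAH1B2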
Target sequence (P68402 whole entry, looked up): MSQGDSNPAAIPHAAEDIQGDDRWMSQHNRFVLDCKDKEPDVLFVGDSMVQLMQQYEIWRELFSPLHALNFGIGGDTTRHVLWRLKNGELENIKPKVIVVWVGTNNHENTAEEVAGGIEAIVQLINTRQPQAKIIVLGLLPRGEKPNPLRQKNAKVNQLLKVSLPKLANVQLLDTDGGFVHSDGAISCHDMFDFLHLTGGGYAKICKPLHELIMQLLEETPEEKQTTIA
Fam108B inh: Fam108B inhibition, counter-screen for RBBP9 inhibitors | inhibition, % at 9.51 µM | 0.33% of 300,000 active | recombinant Fam108B, FP-Rh probe fluorescence polarization;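 active = inhibition above the screen mean inhibition plus 3 SD, computed separately per campaign, cut at about 18% in these data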;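 note: inhibitors lower polarization as less probe binds the enzyme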
PAFAH1B3 inh: inhibitors of human PAFAH1B3 | inhibition, % at 3.39 µM | Q15102 | 0.28% of 340,000 active | recombinant PAFAH1B3, FP-rhodamine probe, fluorescence polarization;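 active = inhibition above the screen-wide average of all tested compounds plus 3 SD, cut at about 25% in these data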;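 note: 0% = enzyme with DMSO only and 100% = wells lacking PAFAH1B3 protein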
PAFAH2 confirm: PAFAH2 (human) inhibition, confirmed; shares compounds with PAFAH2 FP inh; recombinant PAFAH2, FP-rhodamine activity probe, fluorescence polarization; inhibition, % at 3.39 µM; 65% of 2,300 active; AID 493030;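 active = mean inhibition over three repeats above a set limit taken from the earlier primary screen, cut at about 30% in these data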;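 note: inhibitor blocks binding of rhodamine activity probe so polarization falls; 0% = enzyme with DMSO and 100% = wells lacking PAFAH2 protein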
The depositor's hits bear a star; · = not tested or not shown.

SMILES | PAFAH2 FP inh | pPAFAH inh | PME-1 primary | PAFAH1B2 FP inh | Fam108B inh | PAFAH1B3 inh | PAFAH2 confirm
COc1ccc(CN2C(=O)c3cccnc3C2=O)cc1S(=O)(=O)N1CCOc2ccc(Cl)cc21 | 30* | 0 | 7 | -1 | 0 | 9 | 18
O=C(COC(=O)/C=C/c1ccc(S(=O)(=O)N2CCOCC2)cc1)Nc1ccc(F)c(F)c1F | 33* | 5 | · | 4 | · | 3 | 34*
Cc1cccc(-c2cc3nc(-c4ccccc4)cc(=O)n3[nH]2)c1 | 41* | 14 | -28 | 13 | -2 | 8 | 26
Cc1ccc(S(=O)(=O)N2CCCCC2)cc1NC(=O)c1ccc2c(c1)OCO2 | 10 | 8 | -1 | -5 | -11 | -2 | ·
O=C(COC(=O)/C=C/c1ccc(OC(F)F)cc1)Nc1cccc(S(=O)(=O)N2CCOCC2)c1 | 53* | 2 | · | -2 | · | 9 | 40*
Oc1ccc(Br)cc1-c1cc(-c2ccc(Cl)cc2)n[nH]1 | -70 | -37 | -158 | 1 | -56 | 16 | ·
NC(=O)Nc1ccc(C(=O)OCC(=O)c2c[nH]c3ccccc23)cc1 | 36* | 7 | · | 1 | · | 11 | 30
O=C1NC[C@H](c2ccccc2)OC(=O)[C@@H](Cc2ccc(F)cc2)C/C=C\C[C@H]1CC(=O)N(CCO)Cc1ccccc1 | 3 | 0 | · | 16 | · | 11 | ·
O=c1oc(-c2cccc([N+](=O)[O-])c2)nc2ccccc12 | 43* | 4 | -2 | 5 | 7 | 17 | 48*
COc1ccc(CC(=O)Oc2ccc(C)cc2Br)cc1S(=O)(=O)N1CCOCC1 | 4 | -3 | -5 | 1 | -7 | 5 | ·
COc1ccc(/C=C/C(=O)OCC(=O)N2CCCCCC2)cc1OC | 33* | 4 | · | 6 | · | 3 | 15
CCOC(=O)c1c(C)[nH]c(C(=O)OCC(=O)NC2(C#N)CCCCC2)c1C | 57* | 5 | 2 | 1 | -4 | 3 | 52*
CCCOc1ccc(C(=O)O)cc1 | 6 | 1 | -1 | 10 | 3 | 5 | ·
COCc1ccc(CN2CCCC(C(=O)Nc3ccc(-c4cccc(OC)c4)cc3)C2)o1 (stereo unspecified) | -1 | 16 | -3 | 0 | -2 | 5 | ·
CCc1sc(/C=C(/C#N)C(N)=S)cc1[N+](=O)[O-] | 31* | · | · | 12 | · | 10 | 25
Cc1ccc(NC(=O)COC(=O)/C=C/c2ccco2)cc1S(=O)(=O)N(C)C | 70* | 11 | -3 | 0 | 0 | 2 | 77*
CN(CCC1CCOCC1)C(=O)CC1C(=O)NCCN1Cc1c(F)cccc1Cl (stereo unspecified) | -4 | -4 | -3 | 0 | 5 | 11 | ·
C[C@H](CO)N1C[C@H](C)[C@@H](CN(C)S(=O)(=O)c2cn(C)cn2)Oc2ccc(NS(=O)(=O)c3ccccc3)cc2C1=O | -5 | 4 | · | -3 | · | 2 | ·
CC(C)N(C(=O)COC(=O)c1ccc(Cl)nc1)C(C)C | 2 | 1 | 4 | -2 | 0 | 7 | ·
Cc1noc(C)c1COc1ccc(C(=O)OCC(=O)NC23CC4CC(CC(C4)C2)C3)cc1 | 81* | 11 | -3 | 2 | -5 | 7 | 80*
CCC1CCCCN1CCCNC(=O)Cn1c2ccccc2c2nc(=O)cc(C)n21 (stereo unspecified) | 2 | 5 | -2 | 2 | -1 | 6 | ·
O=C(O)c1cccc(N2C(=O)c3cccc4cccc(c34)C2=O)c1 | 2 | · | · | 7 | · | 8 | ·
CCN(CC)c1ccc(/C=N/n2c(-c3ccccc3Br)n[nH]c2=S)cc1 | 31* | 17 | 2 | 9 | -3 | 1 | 10
O=C1c2ccccc2C2=Nc3ccccc3SC(c3ccc(Cl)cc3)C12 (stereo unspecified) | -15 | 1 | 14 | 7 | 14 | 8 | ·
CN(C1CCCCC1)S(=O)(=O)c1ccc2[nH]c(=O)oc2c1 | -6 | 3 | -6 | 14 | 2 | 3 | ·
SMILES | PAFAH2 FP inh | pPAFAH inh | PME-1 primary | PAFAH1B2 FP inh | Fam108B inh | PAFAH1B3 inh | PAFAH2 confirm
Cc1ccc(C(=O)OCC(=O)Nc2ccc3c(c2)OCO3)cc1S(=O)(=O)N1CCOCC1 | 74* | 21 | 0 | -2 | 4 | 4 | 76*
O=C(CSc1ccc([N+](=O)[O-])cc1)c1ccccc1 | 2 | · | · | 1 | · | 0 | ·
NC(=O)c1cc([N+](=O)[O-])ccc1NCc1cccc(N)c1 | 4 | 4 | 0 | -6 | 2 | 4 | ·
COc1ccc(S(=O)(=O)N2CCCCC2)cc1NC(=O)Cc1ccc(Br)cc1 | 9 | · | · | 15 | · | 1 | ·
O=C(COC(=O)c1ccccc1)Nc1cc(S(=O)(=O)N2CCCCCC2)ccc1Cl | 30* | 8 | 20 | 3 | · | 8 | 16
C=CCn1c(NCc2ccc(OC)cc2O)nc2ccccc21 | 2 | 9 | 1 | 7 | -4 | 4 | ·
Cc1ccc(C(=O)OCC(=O)Nc2ccccc2C(F)(F)F)cc1S(=O)(=O)N1CCOCC1 | 63* | 8 | 0 | 3 | 1 | 1 | 57*
O=C(COC(=O)c1ccc(O)cc1)Nc1cc(C(F)(F)F)ccc1Cl | 55* | 12 | 1 | 13 | -6 | 5 | 40*
O=C(CCC1CCCC1)NNC(=O)COc1ccc(Br)cc1 | 35* | 5 | · | 19 | · | 11 | 23
O=C(COC(=O)c1cccs1)Nc1ccccc1 | 77* | 8 | 4 | -5 | 3 | 4 | 78*
O=C(N/N=C/c1ccc2c(c1)OCO2)C(O)c1ccccc1 (stereo unspecified) | -7 | 1 | -2 | 2 | 0 | -2 | ·
CC(C)(C)c1ccc(C(=O)CC(=O)c2cc(Cl)ccc2O)cc1 | -6 | -2 | -6 | 0 | -4 | 4 | ·
CNS(=O)(=O)c1cccc(C(=O)OCC(=O)Nc2cc(F)ccc2F)c1 | 45* | 7 | -2 | 7 | -3 | 4 | 32*
Cc1cc(NC(=O)CCN2C(=O)c3ccccc3C2=O)no1 | -3 | 3 | -1 | 6 | -3 | 7 | ·
CCn1c(SCC(=O)c2ccc(O)c(O)c2)nnc1-c1ccccc1 | 21 | 11 | -3 | 2 | 1 | 18 | ·
Cc1cc(N/N=C\c2ccccc2)nc(-c2ccccc2O)n1 | 0 | 10 | -7 | 0 | 8 | 5 | ·
CCCCNC(=O)COC(=O)c1ccc(NC(C)=O)cc1 | 70* | 4 | -4 | 5 | 0 | 8 | 54*
Cc1ccc(CN2CC(C(=O)N(Cc3nnc(-c4ccccc4Cl)o3)C3CC3)CC2=O)cc1 (stereo unspecified) | -4 | 2 | 15 | 5 | 2 | 2 | ·
CSc1ccc(/C=C/C(=O)OCC(=O)NCC2CCCO2)cc1 (stereo unspecified) | 39* | 5 | -4 | 3 | · | 9 | 22
CCc1ccc(CN2CCC(n3nccc3NC(=O)c3cccc(F)c3)CC2)cc1 | -2 | 1 | 5 | 3 | 1 | 7 | ·
O=S(=O)(Nc1ccc(-c2ccccc2)cc1)c1ccccc1 | -1 | · | · | 1 | · | -7 | ·
COc1ccc(C(=O)OCC(=O)NC(C)(C)C)cc1[N+](=O)[O-] | 39* | 3 | 1 | 2 | -3 | 1 | 23

Assay outcomes: PubChem BioAssay, The Scripps Research Institute Molecular Screening Center
